Results from PubChem BioAssay AID1159580 (chemical genetic matrix, 2015).
Out of some 5,500 compounds screened, about 2,000 (36%) were called active. Roughly 18% stayed inconclusive and do not appear here. Cut-off read from the data, not from the text of the source: active = normalized growth mostly below about 0.91 (no sharp cut-off); inconclusive = no clear call, values can overlap the other calls; inactive = mostly above about 0.92. The list shows a part of the results.

Assay: chemical genetic growth profiling, strain panel (AID 1159580);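 note: tested at 20 µM; growth read once vehicle control cultures reached saturation at 30 °C; 1 = growth at the plate median or of vehicle wells; lower values mean less growth of the strain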
Conditions: growth OD

Measured: normalized growth

COC(=O)C[C@H]1C(C)(C)C(=O)[C@@H]2CC3=C(CC[C@]4(C)C3=CC(=O)O[C@H]4c3ccoc3)[C@@]1(C)C2=O
inactive: S. cerevisiae deletion strains, locus YJL168C, strain set2, active compounds read low 1.02 | S. cerevisiae deletion strains, locus YJL187C, strain SWE1 (second series), active compounds read low 1.01 | S. cerevisiae deletion strains, locus YJL187C, strain SWE1, active compounds read low 0.993 | S. cerevisiae deletion strains, locus YJR066W, strain TOR1, active compounds read low 0.928 | S. cerevisiae deletion strains, locus YKL009W, strain mrt4, active compounds read low 1.01 | S. cerevisiae deletion strains, locus YKL068W, active compounds read low 1.01 | S. cerevisiae deletion strains, locus YKL085W, strain MDH1 (second series), active compounds read low 1.01 | S. cerevisiae deletion strains, locus YKL085W, strain MDH1, active compounds read low 1.01 | S. cerevisiae deletion strains, locus YKL160W, strain elf1, active compounds read low 0.995 | S. cerevisiae deletion strains, locus YKR001C, strain vps1, active compounds read low 1.01 | S. cerevisiae deletion strains, locus YKR026C, strain gcn3, active compounds read low 0.975 | S. cerevisiae deletion strains, locus YKR091W, strain srl3, active compounds read low 0.984 | S. cerevisiae deletion strains, locus YLL001W, strain dnm1, active compounds read low 1 | S. cerevisiae deletion strains, locus YLL026W, active compounds read low 0.982 | S. cerevisiae deletion strains, locus YLL041C, strain sdh2, active compounds read low 0.972 | S. cerevisiae deletion strains, locus YLR027C, strain aat2, active compounds read low 0.984 | S. cerevisiae deletion strains, locus YLR039C, strain RIC1, active compounds read low 1.03 | S. cerevisiae deletion strains, locus YLR058C, strain SHM2, active compounds read low 1.01 | S. cerevisiae deletion strains, locus YLR102C, strain apc9, active compounds read low 1.02 | S. cerevisiae deletion strains, locus YLR113W, strain HOG1, active compounds read low 1.02 | S. cerevisiae deletion strains, locus YLR221C, strain rsa3, active compounds read low 0.958 | S. cerevisiae deletion strains, locus YLR258W, strain gsy2, active compounds read low 0.961 | S. cerevisiae deletion strains, locus YLR262C, strain YPT6 (second series), active compounds read low 1.04 | S. cerevisiae deletion strains, locus YLR262C, strain YPT6, active compounds read low 1.09 | S. cerevisiae deletion strains, locus YLR268W, strain sec22, active compounds read low 1.01 | S. cerevisiae deletion strains, locus YLR320W, strain mms22, active compounds read low 0.963 | S. cerevisiae deletion strains, locus YLR342W, strain FKS1, active compounds read low 0.963 | S. cerevisiae deletion strains, locus YLR357W, strain rsc2, active compounds read low 0.963 | S. cerevisiae deletion strains, locus YLR370C, strain arc18, active compounds read low 0.956 | S. cerevisiae deletion strains, locus YLR371W, strain rom2, active compounds read low 1.02 | S. cerevisiae deletion strains, locus YLR384C, strain iki3, active compounds read low 0.968 | S. cerevisiae deletion strains, locus YLR418C, strain cdc73, active compounds read low 1.03 | S. cerevisiae deletion strains, locus YML016C, strain PPZ1, active compounds read low 1.05 | S. cerevisiae deletion strains, locus YML032C, strain rad52, active compounds read low 1.01 | S. cerevisiae deletion strains, locus YML120C, strain ndi1, active compounds read low 0.976 | S. cerevisiae deletion strains, locus YML124C, strain tub3, active compounds read low 1.01 | S. cerevisiae deletion strains, locus YMR058W, strain fet3, active compounds read low 0.993 | S. cerevisiae deletion strains, locus YMR078C, strain ctf18, active compounds read low 1.03 | S. cerevisiae deletion strains, locus YMR125W, strain sto1, active compounds read low 0.975 | S. cerevisiae deletion strains, locus YMR129W, active compounds read low 0.988 | S. cerevisiae deletion strains, locus YMR205C, strain PFK2, active compounds read low 0.997 | S. cerevisiae deletion strains, locus YMR223W, strain ubp8, active compounds read low 1.01 | S. cerevisiae deletion strains, locus YMR231W, strain pep5, active compounds read low 0.953 | S. cerevisiae deletion strains, locus YMR307W, strain GAS1, active compounds read low 1.03 | S. cerevisiae deletion strains, locus YNL067W, strain RPL9B, active compounds read low 1.01 | S. cerevisiae deletion strains, locus YNL071W, strain lat1, active compounds read low 0.972 | S. cerevisiae deletion strains, locus YNL183C, strain NPR1, active compounds read low 0.942 | S. cerevisiae deletion strains, locus YNL209W, strain ssb2, active compounds read low 0.984 | S. cerevisiae deletion strains, locus YNL233W, strain BNI4, active compounds read low 0.984 | S. cerevisiae deletion strains, locus YNL248C, strain rpa49, active compounds read low 0.977 | S. cerevisiae deletion strains, locus YNL250W, strain rad50, active compounds read low 1.02 | S. cerevisiae deletion strains, locus YNL271C, strain bni1, active compounds read low 1.01 | S. cerevisiae deletion strains, locus YNL298W, strain CLA4, active compounds read low 1.02 | S. cerevisiae deletion strains, locus YNL307C, strain MCK1, active compounds read low 1.02 | S. cerevisiae deletion strains, locus YNL322C, strain KRE1 (second series), active compounds read low 0.966 | S. cerevisiae deletion strains, locus YNR049C, strain mso1, active compounds read low 0.975 | S. cerevisiae deletion strains, locus YNR052C, strain pop2, active compounds read low 1.03 | S. cerevisiae deletion strains, locus YOL012C, strain htz1 1.95 | S. cerevisiae deletion strains, locus YOL147C, strain pex11, active compounds read low 1.01 | S. cerevisiae deletion strains, locus YOR001W, strain rrp6, active compounds read low 0.946 | S. cerevisiae deletion strains, locus YOR061W, strain CKA2, active compounds read low 1 | S. cerevisiae deletion strains, locus YOR069W, strain VPS5, active compounds read low 1 | S. cerevisiae deletion strains, locus YOR070C, strain gyp1, active compounds read low 0.979 | S. cerevisiae deletion strains, locus YOR080W, strain dia2, active compounds read low 0.966 | S. cerevisiae deletion strains, locus YOR083W, strain WHI5, active compounds read low 1.01 | S. cerevisiae deletion strains, locus YOR106W, strain vam3, active compounds read low 0.974 | S. cerevisiae deletion strains, locus YOR136W, strain idh2, active compounds read low 1.01 | S. cerevisiae deletion strains, locus YOR144C, strain elg1, active compounds read low 1 | S. cerevisiae deletion strains, locus YOR184W, strain ser1, active compounds read low 1 | S. cerevisiae deletion strains, locus YOR231W, strain MKK1, active compounds read low 0.99 | S. cerevisiae deletion strains, locus YOR265W, strain rbl2, active compounds read low 0.972 | S. cerevisiae deletion strains, locus YOR270C, strain vph1, active compounds read low 0.963 | S. cerevisiae deletion strains, locus YOR290C, strain snf2, active compounds read low 0.992 | S. cerevisiae deletion strains, locus YOR316C, strain cot1, active compounds read low 1 | S. cerevisiae deletion strains, locus YPL051W, strain arl3, active compounds read low 1 | S. cerevisiae deletion strains, locus YPL078C, strain atp4, active compounds read low 0.996 | S. cerevisiae deletion strains, locus YPL106C, strain sse1, active compounds read low 0.952 | S. cerevisiae deletion strains, locus YPL240C, strain hsp82, active compounds read low 0.978 | S. cerevisiae deletion strains, locus YPL256C, strain CLN2, active compounds read low 0.961 | S. cerevisiae deletion strains, locus YPR119W, strain clb2, active compounds read low 1.01 | S. cerevisiae deletion strains, locus YPR141C, strain kar3, active compounds read low 1.02 | S. cerevisiae deletion strains, locus YPR163C, strain tif3, active compounds read low 1 | S. cerevisiae deletion strains, locus YPR167C, strain met16, active compounds read low 1.02 | S. cerevisiae deletion strains, strain wtn01, active compounds read low 1 | S. cerevisiae strains, strain wild type, active compounds read low 0.992
